Experiment [1] is described as follows: AP1 Signaling Pathway (AID 357; active = well fitted curve in either direction with a large enough effect, not every such curve was filed as active;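 also: ME-180 reporter cells stimulated with EGF at its EC50 level; % is scaled to controls: 0 for no effect and ±100 for the full control effect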). The method, boiled down: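 Beta-lactamase reporter under AP-1 response element, ME-180 background. Stimulus: EC50 EGF. Compound exposure 5 h, 37 °C. Detection: CCF4, 2.5 h RT, 460/530 nm. Values: AC50 from titration.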
Experiment [2] in a line: NFAT Signaling Pathway (AID 444; active = well fitted curve in either direction with a large enough effect, not every such curve was filed as active;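 also: carbachol stimulus at about its EC50 of 1 µM final; % is scaled to controls: 0 for no effect and ±100 for the full control effect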). The settings on record: Jurkat NFAT-bla M1, carbachol, beta-lactamase ratio, 5 h. The method, boiled down:
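Read-out: CCF4 FRET ratio (460 nm/530 nm) after 1 h RT dye loading, used for %activity and AC50 from titration series. Cells: Jurkat NFAT-β-lactamase/M1 line, treated with compound plus 1 uM carbachol for 5 h, 37 °C.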

Experiment [3] in a line: Stat Signaling Pathway (AID 446; active = well fitted curve in either direction with a large enough effect, not every such curve was filed as active;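 also: ME-180 cervical cancer cells given 40 pM IL-6 alongside compound; SIE-controlled beta-lactamase reporter measured as 460/530 nm FRET emission ratio; % is scaled to controls: 0 for no effect and ±100 for the full control effect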). A digest of the protocol: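 Compound effects on IL-6-induced STAT reporter activity were measured in ME-180 cells. After overnight culture, cells were co-treated with 40 pM IL-6 for 5 hrs before beta-lactamase substrate loading at room temperature.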
Experiment [4] deals with Mitogen-activated protein kinase 10 (Mus musculus) (UniProt Q61831). The experiment can be described thus: JNK3 AlphaScreen Assay (AID 530; active = well fitted curve in either direction with a large enough effect, not every such curve was filed as active;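 also: kinase came from lysate of stimulated human HepG2 cells; signal reports phosphorylation of biotinylated GST-cJun 1-79 at Ser73 with 10 µM ATP; % is scaled to controls: 0 for no effect and ±100 for the full control effect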). A digest of the protocol: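 Kinase buffer: 20 mM Tris-HCl pH 7.6, 10 mM MgCl2, 1 mM DTT, 0.1 mM Na3VO4, 0.01% Tween-20; ATP 10 uM. Substrate biotin-GST-cJun(1-79), enzyme from activated HepG2 lysates. Detection by Ser73 phospho-antibody AlphaScreen.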

Experiment [5] concerns the target 3',5'-cyclic-AMP phosphodiesterase 4B (Homo sapiens) (UniProt Q07343). The experiment can be described thus: qHTS Assay for Inhibitors of PDE-IV (AID 607; active = well fitted activation curve with a large enough effect in the main read-out, with a control signal flat, not every such curve was filed as active; also: % of control where 0% means no effect). The method, boiled down: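 ACTOne HEK293 cells carry a modified cAMP-gated CNG channel and express endogenous PDE4; plated 1000 cells/well, compounds up to 22.9 uM final. Membrane-potential dye fluorescence (ex 535/em 590) was read; parental cells received 10 uM forskolin + 100 uM RO 20-1724.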

Experiment [6] deals with Guanine nucleotide-binding protein G(i) subunit alpha-1 (Homo sapiens) (UniProt P63096). The experiment can be described thus: qHTS Assay for Inhibitors of RGS12 GoLoco Motif Activity (Green Fluorophore) (AID 879).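 Also: 0% = labeled peptide with Gαi1 and full inhibition = labeled peptide alone without protein; negative values mean loss of peptide binding seen as reduced polarization.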 A digest of the protocol:
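A drop in FITC polarization marked displacement of the FITC-tagged RGS12 GoLoco peptide (10 nM) from Gαi1 (50 nM). Compounds were incubated 10 min at room temperature in Tris pH 7.5 buffer containing 150 mM NaCl, 0.1 mM GDP and 0.05% NP40; unlabeled peptide titration served as control.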

Experiment [7] in a line: qHTS Assay for Identification of Small Molecule Antagonists for NFkB Signaling Pathway (AID 895; active = well fitted inhibition curve with a large enough effect in the signal ratio, with a control signal flat, not every such curve was filed as active; the % refers to the signal ratio; also: % is scaled to controls: 0 for no effect and ±100 for the full control effect). The method, boiled down: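 Beta-lactamase reporter read-out (460 and 530 nm emission ratio, 405 nm excitation, 2 hrs substrate loading RT) after 5 hr stimulation with 10 pM TNF alpha in compound-treated NFkB-bla ME-180 cells in low-serum medium.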
The nature of experiment [8]: qHTS Assay for Identification of Small Molecule Agonists for Thrombopoietin (TPO) Signaling Pathway (AID 917). Also: % is scaled to controls: 0 for no effect and ±100 for the full control effect. A digest of the protocol:
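Quantitative HTS for pathway activators: compounds were pin-transferred onto IL-3-starved Ba/F3 cells expressing human TPO receptor, TPO was added at its EC50 (26 pM final), and after 24 hrs at 37 C reporter luciferase was measured.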

For experiment [9], the target named is Pyruvate kinase (Leishmania mexicana) (UniProt Q27686). The experiment is described as follows: qHTS Validation Assay for Inhibitors of Leishmania Mexicana Pyruvate Kinase (AID 945).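 Also: 0% = DMSO only neutral control wells.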 The method, boiled down:
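Eight-point qHTS titrations; enzyme 0.2 nM LmPYK (E451W mutant); substrates 0.5 mM PEP, 0.1 mM ADP; 7 mM MgCl2; 1 h room temperature; PKLight luminescence normalized to neutral control.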

The target in experiment [10] is Pyruvate kinase PKM (Homo sapiens) (UniProt P14618). The experiment can be described thus: qHTS Assay for Activators of Human Muscle Pyruvate Kinase (AID 954; active = well fitted curve in the direction sought with a large enough effect, not every such curve was filed as active;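 also: 0% = uninhibited enzyme and -100% = no enzyme or full thiadiazolimine inhibition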). A digest of the protocol:
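A coupled luminescent readout tracked ATP made from ADP by purified PKM2. Final conditions included 0.1 nM enzyme, PEP and ADP at 0.5 and 0.1 mM, pH 7.2 imidazole buffer with BSA, and a one-hour room-temperature reaction.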

For experiment [11], the target named is Alpha-galactosidase (Coffea arabica) (UniProt Q42656). The experiment can be described thus: Counterscreen for Glucocerebrosidase Inhibitors: qHTS Assay for Coffee Bean alpha-Galactosidase at pH 4.5 (AID 957).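 Also: plate controls were enzyme alone for no effect and no enzyme for full effect.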 A digest of the protocol: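 Fluorogenic read-out: 4-methylumbelliferone at Ex 365/Em 440 nm after NaOH/glycine stop (pH 10). Enzyme 2 nM, 4-MU-alpha-galactoside 80 uM, citrate buffer pH 4.5, 20 min RT; normalized to no-enzyme and enzyme controls.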
Sequence of Alpha-galactosidase (Coffea arabica) (Q42656 whole entry, looked up): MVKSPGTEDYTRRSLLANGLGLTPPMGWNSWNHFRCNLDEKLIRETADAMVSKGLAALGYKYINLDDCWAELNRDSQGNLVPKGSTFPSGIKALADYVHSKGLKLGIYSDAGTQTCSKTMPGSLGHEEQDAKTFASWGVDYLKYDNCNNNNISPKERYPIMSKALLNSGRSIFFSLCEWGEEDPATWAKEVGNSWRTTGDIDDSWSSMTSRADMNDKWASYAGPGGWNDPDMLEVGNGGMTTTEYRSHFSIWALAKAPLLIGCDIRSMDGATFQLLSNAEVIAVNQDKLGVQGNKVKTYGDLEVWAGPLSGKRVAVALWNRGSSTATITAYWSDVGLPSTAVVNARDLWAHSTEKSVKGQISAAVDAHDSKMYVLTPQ

The target in experiment [12] is Alpha-galactosidase A (Homo sapiens) (UniProt P06280). The experiment can be described thus: Counterscreen for Glucocerebrosidase Inhibitors: qHTS Assay for Human alpha-Galactosidase at pH 4.5 (AID 992). Also: 0% is about no effect. A digest of the protocol:
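Citrate buffer pH 4.5, Tween-20 0.005%. Enzyme 2 nM, substrate 80 uM, 20 min RT. Stop pH 10. Fluorescence Ex 365/Em 440. AC50 by Hill fit.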

The target in experiment [13] is alpha-glucosidase (Oryza sativa, rice) (UniProt Q653V4). The experiment is described as follows: Counterscreen for Glucocerebrosidase Inhibitors: qHTS Assay for Rice alpha-Glucosidase at pH 5.0 (AID 997).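 Also: 0% = full activity with enzyme and -100% = basal without enzyme.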 A digest of the protocol:
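Endpoint fluorogenic assay at pH 5.0: compounds (0.7 nM to 77 uM) titrated against 4 nM rice enzyme and 400 uM 4-MU-alpha-glucoside for 20 min at room temperature; NaOH/glycine stop, read ex 365/em 440 nm, Hill-fitted AC50.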

The target in experiment [14] is Alpha-galactosidase (Coffea arabica) (UniProt Q42656). The experiment is described as follows: Counterscreen for Glucocerebrosidase Inhibitors: qHTS Assay for Coffee Bean alpha-Galactosidase at pH 5.9 (AID 998).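 Also: plate controls were uninhibited enzyme for no effect and no-enzyme basal signal for full effect.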 The method, boiled down:
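Fluorogenic 4-MU substrate hydrolysis, 80 uM substrate and 2 nM coffee bean alpha-galactosidase, pH 5.9 citrate buffer, 20 min at room temperature, then NaOH/glycine stop. Titration 0.7 nM–77 uM, normalized to no-enzyme and enzyme controls, AC50 via Hill equation.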

In experiment [15] the target is Luciferin 4-monooxygenase (Photinus pyralis) (UniProt P08659). The experiment can be described thus: Biochemical firefly luciferase enzyme assay for NPC (AID 624030).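 Also: purified P. pyralis luciferase at 10 nM with luciferin and ATP substrate; 0% = DMSO and -100% = full luciferase inhibition by PTC124 control; nearly all actives have a fitted effect of over 70% in size.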 The method, boiled down: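 Direct inhibition of firefly luciferase enzyme (10 nM final, 50 mM Tris Acetate) assessed by luminescence within 5 minutes. Percent activity scaled between DMSO and PTC124 positive control, with concentration-effect curves classified by fit quality and response.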
Sequence of Luciferin 4-monooxygenase (Photinus pyralis) (P08659 whole entry, looked up): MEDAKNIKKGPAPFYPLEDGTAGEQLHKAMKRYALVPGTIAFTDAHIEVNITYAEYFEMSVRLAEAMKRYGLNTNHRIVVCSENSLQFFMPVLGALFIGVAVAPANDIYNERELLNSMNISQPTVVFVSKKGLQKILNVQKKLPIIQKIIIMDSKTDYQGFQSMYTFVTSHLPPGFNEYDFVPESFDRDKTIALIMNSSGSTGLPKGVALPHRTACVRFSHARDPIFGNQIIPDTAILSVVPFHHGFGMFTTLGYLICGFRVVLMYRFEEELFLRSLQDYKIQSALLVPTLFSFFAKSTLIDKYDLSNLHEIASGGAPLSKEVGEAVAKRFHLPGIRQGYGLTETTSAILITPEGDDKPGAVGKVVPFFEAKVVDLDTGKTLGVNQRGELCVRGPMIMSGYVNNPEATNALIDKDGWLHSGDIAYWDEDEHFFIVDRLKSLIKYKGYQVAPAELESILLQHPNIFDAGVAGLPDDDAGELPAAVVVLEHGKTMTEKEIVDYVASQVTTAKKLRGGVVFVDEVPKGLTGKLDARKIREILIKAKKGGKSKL

A short description of experiment [16]: qHTS Assay for Identifying Gametocytocidal Compounds (AID 743244).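 Also: % is scaled to controls: 0 for no effect and ±100 for the full control effect; actives lower the fluorescent signal which means gametocytes are killed.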 The conditions noted are these: P. falciparum 3D7 stage III-V gametocytes, alamarBlue, 72 h; max response: hits give low values. A digest of the protocol:
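In this qHTS viability screen, late-stage 3D7 gametocytes are incubated with compound for 72 h, then with alamarBlue for 24 h; reduced resorufin fluorescence marks killing.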

A short description of experiment [17]: P-glycoprotein substrates identified in KB-8-5-11 adenocarcinoma cell line, qHTS therapeutic library screen (AID 1346987). Also: nearly all actives have a fitted effect of over 65% in size. Also: potency is read from the fitted curve at half-maximal effect. A digest of the protocol: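 In this qHTS, P-gp-rich KB-8-5-11 cells received library compounds across a concentration range. Viability was quantified by luminescence after 72 h at 37 degree C.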
A further experiment deals with Furin (Homo sapiens) (UniProt P09958). The experiment can be described thus: Furin counterscreen qHTS for Zika virus inhibitors (AID 1347149).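 Also: purified recombinant full-length human furin enzyme at 5 nM; fluorescence gain from furin cutting a BOC-RVRR-AMC peptide substrate over 15 min; top concentration of the series differs between compounds; plate controls were no-inhibitor control for no effect and no-enzyme control for full effect; nearly all actives have a fitted effect of over 70% in size.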 The method, boiled down: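 Counterscreen measures cleavage of 2 microM BOC-RVRR-AMC, below its ~15 microM Km, by 5 nM full-length human furin at pH 7.0 after a 15-min compound preincubation. Inhibition derives from the 15-min fluorescence increase at 37C.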
Sequence of Furin (Homo sapiens) (P09958 whole entry, looked up): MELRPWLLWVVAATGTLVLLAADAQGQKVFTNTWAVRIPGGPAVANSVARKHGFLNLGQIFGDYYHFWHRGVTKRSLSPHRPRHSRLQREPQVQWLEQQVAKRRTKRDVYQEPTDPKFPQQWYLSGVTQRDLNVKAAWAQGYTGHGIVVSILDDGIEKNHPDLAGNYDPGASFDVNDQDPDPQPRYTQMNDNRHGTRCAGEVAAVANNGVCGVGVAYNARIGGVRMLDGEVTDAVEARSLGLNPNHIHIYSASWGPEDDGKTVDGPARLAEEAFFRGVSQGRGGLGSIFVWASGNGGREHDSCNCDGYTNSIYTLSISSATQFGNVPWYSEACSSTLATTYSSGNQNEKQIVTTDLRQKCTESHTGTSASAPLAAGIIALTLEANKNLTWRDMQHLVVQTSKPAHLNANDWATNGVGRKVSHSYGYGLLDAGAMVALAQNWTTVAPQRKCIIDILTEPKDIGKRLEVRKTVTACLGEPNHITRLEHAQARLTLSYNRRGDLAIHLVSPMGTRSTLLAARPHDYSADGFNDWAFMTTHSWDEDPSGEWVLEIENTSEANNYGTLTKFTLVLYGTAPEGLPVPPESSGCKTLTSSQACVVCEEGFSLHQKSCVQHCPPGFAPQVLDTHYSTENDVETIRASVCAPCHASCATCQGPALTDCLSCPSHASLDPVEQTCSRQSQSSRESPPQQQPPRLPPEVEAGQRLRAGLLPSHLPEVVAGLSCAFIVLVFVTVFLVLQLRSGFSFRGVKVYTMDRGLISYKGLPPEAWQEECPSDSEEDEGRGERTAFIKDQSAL

The subject of experiment [18] is Zika virus NS2B-NS3 protease (unlinked). The experiment can be described thus: Optimization of GU AMC qHTS for Zika virus inhibitors: Unlinked NS2B-NS3 protease assay (AID 1347151).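 Also: 0% = no-inhibitor control and -100% = no-enzyme control; nearly all actives have a fitted effect of over 80% in size.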 A digest of the protocol:
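Percent inhibition is derived from the 15-min change in AMC fluorescence, normalized against no-inhibitor and no-enzyme controls, then fitted to a 4-parameter Hill curve. Aprotinin was the intraplate control.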

A short description of experiment [19]: Vero cells viability qHTS for Zika virus inhibitors (AID 1347167). Also: % is scaled to controls: 0 for no effect and ±100 for the full control effect. A digest of the protocol: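 Luminescent ATP readout (CellTiter Glo) after 30 min at 37 degrees C gives viability; cells in DMEM + 4% FBS were treated 24 to 48 hours with compound, following overnight attachment.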
Experiment [20] can be described thus: Tertiary RLuc qRT-PCR qHTS assay for Zika virus inhibitors (AID 1347169). Also: top concentration of the series differs between compounds; % is scaled to controls: 0 for no effect and ±100 for the full control effect; nearly all actives have a fitted effect of over 55% in size. The method, boiled down:
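Orthogonal cell-based infection assay using recombinant ZIKV-RLuc (Cambodian) in Vero cells; compound added prior to virus at MOI 1-2. Incubation lasts 48-72 hrs at 37 degrees C before live-cell Renilla substrate is added and luminescence measured.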

The next experiment relates to astro. The experiment can be described thus: Drug repurposing screens with cells derived from glioblastoma tumor samples (AID 1345199). Also: % is scaled to controls: 0 for no effect and ±100 for the full control effect; nearly all actives have a fitted effect of over 40% in size. The conditions noted are these: viability, ATP luminescence, 48 h; series mostly up to 45.9 µM. The method, boiled down:
(§1)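 Primary testing used CD133+ neurospheres from four GBM patients, seven concentrations, 48 h exposure and ATP-based viability; confirmation added three slower-growing patient lines.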

A short description of experiment [21]: qHTS for Inhibitors of the Functional Ribonucleoprotein Complex (vRNP) of Lassa (LASV) Arenavirus: LASV Primary Screen - GLuc reporter signal (AID 1347082; calls by dose curve; tested in HEK293 reporter line; also: nearly all actives have a fitted effect of over 60% in size; also: potency is read from the fitted curve at half-maximal effect).
Experiment [22] is described as follows: Drug repurposing screens with cells derived from glioblastoma tumor samples (AID 1345199). Also: % is scaled to controls: 0 for no effect and ±100 for the full control effect; nearly all actives have a fitted effect of over 40% in size. The settings on record: GBM patient neurospheres viability, ATP luminescence, 48 h; Potency: tumour line A; series mostly up to 45.9 µM. A digest of the protocol:
as §1

Experiment [23] concerns Zika virus NS2B-NS3 protease. The experiment is described as follows: Primary screen GU AMC qHTS for Zika virus inhibitors (AID 1347154).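 Also: 0% = no-inhibitor control and -100% = no-enzyme control; nearly all actives have a fitted effect of over 70% in size.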 A digest of the protocol:
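Fluorogenic AMC-substrate cleavage by noncovalent NS2B-NS3 protease complex (25 nM, pH 8.0 Tris buffer with Tween 20) followed for 15 minutes at room temperature (~20% conversion). Percent inhibition from ex340/em450 signal change, fitted by 4-parameter Hill equation.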

The nature of experiment [24]: Primary qHTS for small molecule stabilizers of the endoplasmic reticulum resident proteome: Secreted ER Calcium Modulated Protein (SERCaMP) assay (AID 1508630). Also: % is scaled to controls: 0 for no effect and ±100 for the full control effect. The method, boiled down:
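The SH-SY5Y reporter protocol was run at 3 concentrations up to 38.3 uM (primary) or 11 concentrations (follow-up): 16 h compound, 100 nM thapsigargin for 4 h, then extracellular luciferase luminescence.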

Experiment [25] is described as follows: Primary qHTS for inhibitors of nuclear receptor binding SET domain protein 2 (NSD2) in an isogenic RCH-ACV NSD2 p.E1099K mutant (9B) (AID 1645876). Also: potency is read from the fitted curve at half-maximal effect; nearly all actives have a fitted effect of over 70% in size.
A short description of experiment [26]: Primary qHTS for inhibitors of nuclear receptor binding SET domain protein 2 (NSD2) in an RCH-ACV wild type WT cells (2C) (AID 1645877).
Experiment [27] concerns the target Glutathione peroxidase 1 (Homo sapiens) (UniProt P07203). The experiment can be described thus: Primary qHTS Assay for Inhibitors of Recombinant Selenoprotein Glutathione Peroxidase 1 (GPX1) (AID 1845191). Also: % is scaled to controls: 0 for no effect and ±100 for the full control effect; nearly all actives have a fitted effect of over 65% in size. A digest of the protocol: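 NADPH consumption tracked by fluorescence at 340/450 nm between t=0 and t=15 min, room temperature. Final mix: 10 nM GPX1, 100 nM glutathione reductase, 1 mM GSH, 0.5 mM NADPH, 0.5 mM cumene hydroperoxide, 0.01% BSA; 30 min compound–enzyme preincubation.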

The structures appear in SMILES notation. Values without a mark were called inactive. Inconclusive results are not listed. Activity calls are given as the source filed them. Unless noted, calls follow the shape of the dose curve; as a rule, active = well fitted curve in the direction sought with a large enough effect; inconclusive = small, poorly fitted or top-dose-only effect, or another doubt; inactive = no such curve, though single readings can be large; an effect the other way counts as inactive or inconclusive.

Sequence of Guanine nucleotide-binding protein G(i) subunit alpha-1 (Homo sapiens) (P63096 whole entry, looked up): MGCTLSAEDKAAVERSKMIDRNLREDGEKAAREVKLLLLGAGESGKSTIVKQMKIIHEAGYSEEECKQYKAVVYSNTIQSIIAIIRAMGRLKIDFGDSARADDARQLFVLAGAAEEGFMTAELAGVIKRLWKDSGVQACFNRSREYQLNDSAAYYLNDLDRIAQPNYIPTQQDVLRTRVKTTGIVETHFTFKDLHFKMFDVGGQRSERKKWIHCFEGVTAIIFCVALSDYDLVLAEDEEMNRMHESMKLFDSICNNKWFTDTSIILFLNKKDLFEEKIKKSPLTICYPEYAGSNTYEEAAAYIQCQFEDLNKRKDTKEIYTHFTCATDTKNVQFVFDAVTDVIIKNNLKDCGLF
Sequence of Alpha-galactosidase A (Homo sapiens) (P06280 whole entry, looked up): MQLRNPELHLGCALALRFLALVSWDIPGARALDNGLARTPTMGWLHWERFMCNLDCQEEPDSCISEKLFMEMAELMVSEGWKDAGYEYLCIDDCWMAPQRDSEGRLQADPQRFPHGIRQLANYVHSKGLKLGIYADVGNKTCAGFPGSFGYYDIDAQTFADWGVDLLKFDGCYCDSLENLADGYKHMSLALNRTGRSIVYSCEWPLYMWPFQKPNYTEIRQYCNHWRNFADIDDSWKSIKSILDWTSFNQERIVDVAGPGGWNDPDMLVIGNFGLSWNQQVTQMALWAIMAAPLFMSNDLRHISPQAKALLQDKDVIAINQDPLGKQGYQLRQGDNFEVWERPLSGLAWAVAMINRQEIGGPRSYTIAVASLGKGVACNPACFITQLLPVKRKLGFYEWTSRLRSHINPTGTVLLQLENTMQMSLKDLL
Sequence of Glutathione peroxidase 1 (Homo sapiens) (P07203 whole entry, looked up): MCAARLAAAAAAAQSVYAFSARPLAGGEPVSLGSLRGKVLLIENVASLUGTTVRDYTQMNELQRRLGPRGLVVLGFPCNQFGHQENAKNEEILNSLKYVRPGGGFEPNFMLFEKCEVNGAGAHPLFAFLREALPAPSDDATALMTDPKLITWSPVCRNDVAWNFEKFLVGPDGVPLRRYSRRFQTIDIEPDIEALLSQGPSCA
Sequence of Pyruvate kinase (Leishmania mexicana) (Q27686 2-499 E452W): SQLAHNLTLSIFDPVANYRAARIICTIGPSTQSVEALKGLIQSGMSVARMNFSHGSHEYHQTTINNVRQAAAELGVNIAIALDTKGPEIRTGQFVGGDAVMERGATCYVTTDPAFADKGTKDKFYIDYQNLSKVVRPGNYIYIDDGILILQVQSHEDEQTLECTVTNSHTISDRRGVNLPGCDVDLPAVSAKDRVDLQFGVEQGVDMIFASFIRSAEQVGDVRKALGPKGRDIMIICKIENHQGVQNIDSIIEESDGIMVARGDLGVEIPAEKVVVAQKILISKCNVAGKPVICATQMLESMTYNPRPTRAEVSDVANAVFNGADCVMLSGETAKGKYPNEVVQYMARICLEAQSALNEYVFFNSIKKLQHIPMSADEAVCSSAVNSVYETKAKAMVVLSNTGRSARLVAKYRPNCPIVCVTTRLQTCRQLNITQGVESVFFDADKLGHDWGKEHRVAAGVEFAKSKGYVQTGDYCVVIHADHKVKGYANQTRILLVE
Sequence of Pyruvate kinase PKM (Homo sapiens) (P14618 whole entry, looked up): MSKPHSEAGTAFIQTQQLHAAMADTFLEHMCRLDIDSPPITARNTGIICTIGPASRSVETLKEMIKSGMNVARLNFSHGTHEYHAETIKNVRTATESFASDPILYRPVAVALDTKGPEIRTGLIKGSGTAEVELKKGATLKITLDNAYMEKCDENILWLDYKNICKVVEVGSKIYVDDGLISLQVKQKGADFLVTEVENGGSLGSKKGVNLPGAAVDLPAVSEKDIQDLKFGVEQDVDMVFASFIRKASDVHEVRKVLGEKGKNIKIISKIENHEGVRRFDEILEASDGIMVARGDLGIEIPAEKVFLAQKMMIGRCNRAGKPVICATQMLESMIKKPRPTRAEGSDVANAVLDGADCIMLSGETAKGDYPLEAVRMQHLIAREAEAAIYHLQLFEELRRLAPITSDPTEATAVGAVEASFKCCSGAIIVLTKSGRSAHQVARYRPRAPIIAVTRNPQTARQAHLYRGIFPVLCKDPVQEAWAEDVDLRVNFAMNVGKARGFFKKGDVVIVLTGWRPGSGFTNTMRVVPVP
Sequence of 3',5'-cyclic-AMP phosphodiesterase 4B (Homo sapiens) (Q07343 whole entry, looked up): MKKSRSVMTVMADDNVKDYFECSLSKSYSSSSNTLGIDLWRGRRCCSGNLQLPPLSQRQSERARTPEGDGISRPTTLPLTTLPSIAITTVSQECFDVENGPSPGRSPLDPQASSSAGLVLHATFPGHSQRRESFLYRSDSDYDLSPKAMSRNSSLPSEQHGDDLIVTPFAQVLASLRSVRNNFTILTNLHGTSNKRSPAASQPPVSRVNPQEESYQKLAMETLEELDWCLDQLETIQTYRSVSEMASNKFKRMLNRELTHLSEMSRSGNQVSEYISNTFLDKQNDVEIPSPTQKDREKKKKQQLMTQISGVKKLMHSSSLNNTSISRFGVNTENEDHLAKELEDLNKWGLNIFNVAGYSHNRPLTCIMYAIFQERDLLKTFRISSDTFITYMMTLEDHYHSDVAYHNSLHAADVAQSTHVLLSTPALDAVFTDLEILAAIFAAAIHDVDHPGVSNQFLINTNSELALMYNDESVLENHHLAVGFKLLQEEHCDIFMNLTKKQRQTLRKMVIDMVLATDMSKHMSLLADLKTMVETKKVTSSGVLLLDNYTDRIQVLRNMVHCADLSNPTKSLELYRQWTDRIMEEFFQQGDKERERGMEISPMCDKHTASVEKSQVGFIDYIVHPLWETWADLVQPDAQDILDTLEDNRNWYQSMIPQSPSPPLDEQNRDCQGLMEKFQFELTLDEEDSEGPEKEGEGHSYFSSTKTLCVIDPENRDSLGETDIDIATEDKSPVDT

As to `CN1CC[C@@]23CCCC[C@@H]2[C@@H]1Cc1ccc(O)cc13`, the molecule was called inactive in [1], in experiment [3], in experiment [4], in experiment [6], in experiment [8] and in experiment [9]. The call in experiment [10], in [11], in [12], in experiment [13], in [14] and in [18] was inactive. The figures for the activity change, negative = inhibition in experiment [2] (at 17.2 µM (top of the series)) and in experiment [2] (at 38 µM (top of the series)) were -12.7% and -7.37%, respectively. Besides, the Potency result (in experiment [5]; in experiment [7]; in [15]; in experiment [17]; with Furin (Homo sapiens); in experiment [19]) was “inactive” throughout. For the same molecule, the Potency result (in [20]; in the experiment with astro) was “inactive” in each case. Further, the max response in [16] is 4.44%.
For `COc1ccc(C2COc3cc(O)ccc3C2)c(OC)c1O` (configuration not stated), the Potency entry in experiment [21] was “inactive”.
As for `CCCNC(=O)[C@H]1O[C@H]1C(=O)N[C@H](C(=O)N1CCC[C@@H]1C(=O)OC)C(C)CC` (some centres not stated), the Potency in experiment [21] was 27.3 µM (active).
`CNC(C)Cc1ccccc1` (configuration not stated): the Potency entry (in [15]; in [17]; in [22]; with astro) was “inactive” in each case. Moreover, in experiment [16], the max response was 7.96%.
As to `O=C1NC(=O)c2c1c1c3ccccc3n3c1c1c2c2ccccc2n1C1CCC3O1`, the values for the Potency in experiment [17], in experiment [25] and in [26] were 3.66 µM (active), 0.517 µM (active) and 0.731 µM (active), respectively. Besides, the Potency entry in [23], in [24] and in experiment [27] was “inactive” throughout.
With `CNCCCCc1cnc(C)c2[nH]c3ccccc3c12`, the Potency entry in [21] was “inactive”.
